This is part of a sample that, as a whole, favours compounds with a hit. Of some 79,000 tested, about 15% had one in any assay. Calls of active or inactive are those of the source. No stated cut-off is given here; in the data, active means growth inhibition above about 70%; inactive means the rest.
Columns and labels:
[1] = NCI Yeast Anticancer Drug Screen. Data for the rad50 strain (AID 155);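 further: 0% = growth of vehicle-only cultures of the same strain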; settings: S. cerevisiae rad50 strain growth inhibition; at 50.0 µM; stronger effect = higher value
Outline: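 Readout: growth inhibition relative to vehicle-treated cultures. Compound exposure was carried out in a genetically defined yeast strain deficient in DNA damage repair.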

[2] = NCI Yeast Anticancer Drug Screen. Data for the mec2-1 strain (AID 157); settings: S. cerevisiae mec2-1 strain, at 50.0 µM, stronger effect = higher value
Outline: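 Compounds were applied to mec2-1 yeast cells. Their growth was then compared with that of vehicle-treated cultures to give growth inhibition.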

[3] = NCI Yeast Anticancer Drug Screen. Data for the sgs1 mgt1 strain (AID 161);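 further: 0% = growth of cultures given vehicle only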; settings: S. cerevisiae sgs1 mgt1 strain, at 50.0 µM, stronger effect = higher value
Outline: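 Compounds are added to genetically altered yeast, and growth is compared with cultures given vehicle alone to give percent inhibition.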

[4] = NCI Yeast Anticancer Drug Screen. Data for the cln2 rad14 strain (AID 165);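 further: 0% = growth equal to vehicle treated cultures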; settings: S. cerevisiae cln2 rad14 strain, at 50.0 µM, stronger effect = higher value
Outline: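 Strain: cln2 rad14 yeast, altered in cell cycle control and DNA damage repair. Read-out: growth inhibition vs vehicle.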

[5] = NCI Yeast Anticancer Drug Screen. Data for the bub3 strain (AID 167); settings: S. cerevisiae bub3 mutant strain, at 50.0 µM, stronger effect = higher value
Outline: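 Readout: yeast growth inhibition, expressed relative to vehicle-only wells. The test organism is a mutant strain from a panel with lesions in DNA repair or checkpoint genes.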

[6] = NCI Yeast Anticancer Drug Screen. Data for the mlh1 rad18 strain (AID 175); settings: S. cerevisiae mlh1 rad18 strain growth inhibition; at 50.0 µM; stronger effect = higher value
Outline: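 A repair-deficient yeast strain is exposed to test compound, and growth is scored relative to vehicle-treated controls.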

Measured: growth inhibition

NC(CCCCn1nnc2c(=O)[nH]cnc21)C(=O)O (centres undefined)
inactive: [1] -12.3% | [2] -26.2% | [3] 6% | [4] -36.9% | [5] 7.1% | [6] -15.6%

O=C(NCCCl)c1ccc(F)cc1
inactive: [1] -21.2% | [2] -4.65% | [3] -12.4% | [4] 0.35% | [5] -6.95% | [6] -44.7%

O=c1[nH]nnc2cc(Cl)ccc12
inactive: [1] 0% | [2] 6.15% | [3] -4.65% | [4] -12.2% | [5] 2% | [6] -1.3%

COc1cccc(/C=N\c2nc(-c3ccccc3Cl)cs2)c1O
inactive: [1] 44% | [2] 5.15% | [3] 32.4% | [4] 21.9% | [5] 39.6% | [6] 27.4%

COc1cc(C(C)=O)cc(OCc2ccccc2)c1OC
inactive: [1] -2.85% | [2] 15.7% | [3] 18.2% | [4] -13.1% | [5] 15.4% | [6] 7.25%

COC(=O)C(/C(=N/N)C(=O)Nc1cc(Cl)ccc1Cl)c1nc2ccc([N+](=O)[O-])cc2[nH]c1=O (centres undefined)
inactive: [1] -10.6% | [2] -13.3% | [3] 7.3% | [4] 10.5% | [5] 13.9% | [6] 15.6%

CC(=O)NCC(OC(C)=O)c1ccc2c(c1)[nH]c1ccccc12 (centres undefined)
inactive: [1] 17.1% | [2] -6.5% | [3] -3.3% | [4] 10.1% | [5] 11.2% | [6] 31.2%

CC(O)CC(=O)c1ccc(O)cc1 (centres undefined)
inactive: [1] -42% | [2] -41% | [3] -30.2% | [4] 1.7% | [5] -49.5% | [6] -41.3%

O=C(O)c1cccc(Br)c1
inactive: [1] 4.85% | [2] -19.1% | [3] -8.4% | [4] -38.2% | [5] -5.7% | [6] -5.5%

CCOC(=O)C(Nc1cc([N+](=O)[O-])ccc1C(=O)N1CCCCC1)(C(=O)OCC)N1CCCCC1
inactive: [1] 4.6% | [2] 12.8% | [3] 13.8% | [4] 3.8% | [5] 0.2% | [6] 15%

CCOc1ccc(Cc2ccc3c(c2)OCO3)cc1C
inactive: [1] -17.2% | [2] -13.3% | [3] -7.55% | [4] -13.2% | [5] -2.1% | [6] 2.2%

Cc1cn(CCCSCC2OC3OC4C(CO)OC(OC5C(CO)OC(OC6C(CO)OC(OC7C(CO)OC(OC8C(CO)OC(OC9C(CO)OC(OC2C(O)C3O)C(O)C9O)C(O)C8O)C(O)C7O)C(O)C6O)C(O)C5O)C(O)C4O)c(=O)[nH]c1=O (centres undefined)
inactive: [1] -21.6% | [2] -9.35% | [3] -18.4% | [4] 0% | [5] -1.85% | [6] -14.2%

Cc1ccc(OCc2ccccc2)n[n+]1[O-]
inactive: [1] -20.6% | [2] -16.8% | [3] -10.8% | [4] -9.85% | [5] -9.7% | [6] -3%

CCCCCOC(=S)S.[Ag]
inactive: [1] -5.65% | [2] -15.2% | [3] -1.55% | [4] 13.2% | [5] -16.2% | [6] -8.4%

Oc1ccc(-c2ccc(O)cc2O)c(O)c1
inactive: [1] -1.45% | [2] -20.9% | [3] -1.85% | [4] 7.45% | [5] 0.35% | [6] 14.2%

CCCCCCCCCCCCCCCCC(=O)O
inactive: [1] -12.9% | [2] -15.8% | [3] -22.6% | [4] -27.8% | [5] 16.8% | [6] -7.85%

COc1ccc(C(C)=C2C=C(C(C)(C)C)C(=O)C(C(C)(C)C)=C2)cc1
inactive: [1] -26.6% | [2] -16.2% | [3] -17.4% | [4] 34.2% | [5] 1.35% | [6] -17.4%

CC#CCOC(=O)c1ccccc1OC(C)=O
inactive: [1] 27.8% | [2] -1.75% | [3] 23.9% | [4] 9.7% | [5] 26.9% | [6] 19.1%

CCCC(=O)C(N)Cc1ccc(O)cc1 (centres undefined)
inactive: [1] -16.6% | [2] -10.3% | [3] 4.35% | [4] -9.35% | [5] -16.1% | [6] -1.7%

COc1ccc(CCO)cc1
inactive: [1] 0.55% | [2] -36% | [3] -15.9% | [4] -10.2% | [5] -31.1% | [6] -33.2%

Cc1nc2cc(Cl)ccc2s1
inactive: [1] 30.5% | [2] 2.8% | [3] 22.1% | [4] 18.4% | [5] 30.3% | [6] 26.2%

C=C(C)C(=O)NC(Cc1cnc[nH]1)C(=O)O (centres undefined)
inactive: [1] 8.2% | [2] 0.5% | [3] 16.1% | [4] 1.15% | [5] 15.2% | [6] 0.55%

COc1ccc(C2C(C#N)=C(S)N(C3OC(COC(C)=O)C(OC(C)=O)C(OC(C)=O)C3OC(C)=O)C(c3ccccc3)=C2C(C)=O)cc1 (centres undefined)
inactive: [1] 44% | [2] 38.4% | [3] 42% | [4] -4.2% | [5] -38.9% | [6] 39%

CC(=O)CC(=O)c1ccc(Cl)cc1
inactive: [1] -28.4% | [2] -11.4% | [3] -10.8% | [4] -13.6% | [5] -4.1% | [6] -0.25%

Cc1onc(-c2c(F)cccc2Cl)c1-c1ncc(-c2ccc(Cl)cc2)o1
inactive: [1] 3.05% | [2] 3.3% | [3] 29.4% | [4] 0.8% | [5] 29.8% | [6] 16.4%

Cc1cc(O)c(/C=N/C(=S)NCCc2ccccc2)c(=O)o1
inactive: [1] -4.35% | [2] -29.5% | [3] -9.5% | [4] 10.3% | [5] 6.55% | [6] -20.6%

O=NN1C2CCCCC2C2CCCCC21 (centres undefined)
inactive: [1] -9% | [2] 20.5% | [3] -14.7% | [4] -5.25% | [5] 26.2% | [6] 3.8%

Cc1ccc2c(c1)[nH]c1ccccc12
inactive: [1] 15.3% | [2] 13.7% | [3] 26.2% | [4] -14.2% | [5] 22.6% | [6] 23.9%

O=[N+]([O-])c1ccc(-c2cc3ccccc3nc2Cl)cc1
inactive: [1] 15.4% | [2] 12.1% | [3] 8.4% | [4] 5.55% | [5] 28.4% | [6] 17%

C[Si](C)(C)CN=P(c1ccccc1)(c1ccccc1)c1ccccc1
inactive: [1] -29.6% | [2] -12.4% | [3] -19.2% | [4] 17.4% | [5] 3.7% | [6] -4.8%

CC1(C)OC(=O)C(=Cc2ccc(C#N)cc2)C(=O)O1
inactive: [1] 19% | [2] 9.6% | [3] 15.4% | [4] 11.8% | [5] 28.6% | [6] 22.8%

CC1=CC=CC(C)(C)C(=O)C1=O
inactive: [1] -31.4% | [2] -13.2% | [3] -12.8% | [4] -18.9% | [5] -21.5% | [6] -15.4%

COC(=O)NN/C=C(\C=Nc1ccccc1)[N+](=O)[O-]
inactive: [1] -0.25% | [2] 11.1% | [3] 17.4% | [4] 18.4% | [5] 12.9% | [6] 5.4%

N#CC1c2ccccc2C=CN1C(=O)c1ccccc1 (centres undefined)
inactive: [1] -15.9% | [2] -15.9% | [3] 12.5% | [4] -18.9% | [5] -8.95% | [6] -24.4%

C(/C=C/c1ccccc1)=Nc1ccc2c(c1)Cc1ccccc1-2
inactive: [1] 0.4% | [2] -0.35% | [3] -25.8% | [4] -27.9% | [5] -15.8% | [6] 9.9%

Cc1cc(C)c2[nH]c(=O)c(C)c(C)c2c1Br
inactive: [1] -0.5% | [2] 5.55% | [3] -7.2% | [4] -16.6% | [5] -1.3% | [6] -0.25%

Nc1ccc(C2SCC(=O)N2NS(=O)(=O)c2cccc(C(=O)O)c2)cc1 (centres undefined)
inactive: [1] -21.3% | [2] -24.1% | [3] 6.8% | [4] 0.8% | [5] -46.2% | [6] -54.5%

CC1(C)OC2COC(c3[nH]nc(C(N)=O)c3C(=O)N=[N+]=[N-])C2O1 (centres undefined)
inactive: [1] -11.3% | [2] -1.35% | [3] -12.1% | [4] 4.35% | [5] 7.85% | [6] -9.95%

COc1ccc(-n2[nH]c3c(cnc4ccccc43)c2=O)cc1
inactive: [1] 6.35% | [2] -33.9% | [3] -33% | [4] -10.8% | [5] -22.8% | [6] 2%

From PubChem BioAssay (NCI)
